Among the data in PubChem BioAssay AID485275 (NMMLSC, 2010) are inhibition values, retold here.

SMILES strings stand for the structures. The campaign covered roughly 330,000 compounds. About 1,400 (0.42%) were called active.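 The calls were made as follows: active = plate passing quality check with inhibition over a set limit, or well fluorescence over plate mean plus 4 SD; inactive = the rest.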 What follows is part of a selection rich in actives, with near analogues and random picks from the rest.

A short description of the assay: inhibitors of Candida efflux pumps in yeast, primary screen, S. cerevisiae, Nile Red, multiplex (AID 485275).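 Also: Nile Red retained in pooled yeast measured as flow cytometry median fluorescence; 0% = buffer negative control and 100% = Enniatin B positive control; higher means more Nile Red kept so more efflux inhibition.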 The note with it: S. cerevisiae Candida pump triplex, at 10 µM, stronger effect = higher value.
What is called inhibition is the relative decrease from the control value, in per cent. In the case of `Fc1cnc(N2CCOCC2)nc1NCc1ccccc1`, the inhibition is -0.13% (inactive).
The figure for `NNC(=O)CSc1nnc(-c2ccccc2)n1-c1ccccc1` is 0.17% (inactive); for `CCn1c(SC(C)C(=O)Nc2ccc(N3CCOCC3)cc2)nnc1-c1ccco1` (stereo unspecified) it is 0.21% (inactive); for `Cc1cc(-c2ccc(S(=O)(=O)N3CCc4ccccc4C3)s2)on1` it is -0.2% (inactive).
For the compound `O=C(COc1ccccc1F)NNC(=O)c1cc(Br)ccc1Cl`, the inhibition is 0.03% (inactive).
As for `COc1cc(C(=O)NCc2ccc(-n3cccc3)cc2)cc(OC)c1OC`, the inhibition is 0.13% (inactive).
The figure for `COc1ccc(C2(C)NC(=O)N(CC(=O)c3ccc4c(c3)OCO4)C2=O)cc1` (stereo unspecified) is 0.11% (inactive); for `Cc1ccc(C)c(NC(=O)C(OC(=O)c2ccc(C)s2)c2ccccc2)c1` (stereo unspecified) it is -0.08% (inactive); for `O=C(Nc1ccc(NC(=O)c2cccs2)cc1)c1ccc2ccccc2c1` it is 1.22% (active).
Consider `S=c1[nH]nc(-c2ccncc2)n1/N=C/c1ccccc1Cl`, for which the inhibition is 0.13% (inactive).
Under `O=S(=O)(c1ccccc1)N1CCc2ccccc21` stands 0.75% (active).
The figure for `O=C(c1ccc(Cl)nc1)N1CCN(S(=O)(=O)c2ccc3c(c2)OCCO3)CC1` is -0.06% (inactive); for `C=CCNC(=O)c1sc(SC)cc1-c1ccc(Cl)cc1` it is -0.08% (inactive).
`CCOc1ccccc1C1NC(=O)NC(C)=C1C(=O)OCc1ccco1` (stereo unspecified): the inhibition is 0.02% (inactive).
Under `Cc1c(CCOC(=O)c2cc([N+](=O)[O-])ccc2Cl)sc[n+]1CCCCS(=O)(=O)[O-]` stands 0.04% (inactive); under `Cn1c(N)c(C(=O)COC(=O)COc2ccc(Cl)cc2)c(=O)n(C)c1=O`, 0% (inactive); under `Cc1cc(C(=O)Nc2ccc(C)c(S(=O)(=O)N3CCOCC3)c2)c2ccccc2n1`, 1.11% (active).
Under `O=C(N/N=C/C=C/c1ccccc1)C1CC1(c1ccccc1)c1ccccc1` (stereo unspecified) stands -0.21% (inactive).
The figure for `COCCOC1CCN(C(=O)c2ccc(OC)c(OC3CCN(C(C)C)CC3)c2)CC1` is -0.1% (inactive); for `O=C1CC2(CCN(C(=O)COc3ccc(F)cc3)CC2)Oc2ccccc21` it is -0.44% (inactive); for `Cc1ccc(-c2nn(-c3ccc(F)cc3)cc2C(=O)NCC(c2cccs2)N2CCOCC2)cc1` (stereo unspecified) it is 0.02% (inactive).
Take `Nc1nnc(C2CCCC2)s1`: the inhibition was 0.48% (inactive).
As to `COCCNC(=O)c1ccc2c(c1)ncn2-c1ccc(C)c(Cl)c1`, the inhibition is 0.09% (inactive).
With `CC1=C(/C=C/C(C)=C/C=C/C(C)=C/C=C/C=C(C)/C=C/C=C(C)/C=C/C2=C(C)CCCC2(C)C)C(C)(C)CCC1`, the inhibition is 0.08% (inactive).
Under `O=C(NC1CCCC1)C(=O)c1c[nH]c2ccccc12` stands -0.55% (inactive); under `Cc1ccc(NC(=O)CSc2nnc(COc3ccccc3C)o2)cc1`, -0.17% (inactive); under `CC12CCC(C(=O)N(c3cccc(Cl)c3)C1=O)C2(C)C` (stereo unspecified), 10.2% (active).
On to `CN(C)c1ccc(/C=N/NC(=O)c2ccc(Cn3cc(Br)cn3)o2)cc1`, for which the inhibition was -0.5% (inactive).
On to `CCOc1ccc(N2C(=O)CN(c3cccc4ccccc34)C2=S)cc1`, for which the inhibition was -0.04% (inactive).
The figure for `O=C(CCCCCn1c(=O)[nH]c2ccccc2c1=O)NCCc1c[nH]c2ccccc12` is 0.52% (active).
As to `COc1ccc(C(=O)NC(=S)Nc2ccc(N3CCCC3)cc2)cc1OC`, the inhibition is 6.65% (active).
Take `CCN(CC)CCNC(=O)CCCCCn1c(=O)[nH]c2cc(C(=O)OC)ccc2c1=O`: the inhibition was -0.02% (inactive).
In the case of `Cc1cccc(N2CCN(C(=O)CCS(=O)(=O)c3ccc4c(c3)NC(=O)C(C)S4)CC2)c1C` (stereo unspecified), the inhibition was -0.07% (inactive).
Turning to `C/C(N)=C(/C#N)C(=O)COC(=O)c1cc(-c2ccc(C)cc2)nc2ccccc12`, the inhibition is -0.3% (inactive).
Regarding `O=C1c2ccccc2[C@@H]2C[C@@H](O)[C@H](Nc3ccccc3Cl)CCN12`, the inhibition was 0.16% (inactive).
Regarding `O=C(NCc1ccncc1)C(=O)NCC1OCCN1S(=O)(=O)c1ccc(Br)cc1` (stereo unspecified), the inhibition was 0.06% (inactive).
With `CCOc1ccccc1C1CC(c2cccc(NS(C)(=O)=O)c2)=NN1C(=O)c1ccccc1` (stereo unspecified), the inhibition was -0.18% (inactive).
Under `O=C(CCC1CCCN(C(=O)Cc2ccc(F)cc2)C1)N1CCN(c2ccccn2)CC1` (stereo unspecified) stands -0.13% (inactive).
`CSCCC(NC(=O)COc1ccccc1)C(=O)OCCOc1ccc(F)cc1` (stereo unspecified): the inhibition was 0.07% (inactive).
Take `CCc1ccc(OCC(=O)OCC(=O)c2c(N)n(C)c(=O)n(C)c2=O)cc1`: the inhibition is -0.05% (inactive).
The figure for `O=C(CNC(=O)c1ccccc1)NCC(=O)OCc1ccc(Cl)cc1` is 0.03% (inactive).
Under `Cc1ccc(C(=O)Nc2ccn(C)n2)cc1` stands -0.02% (inactive); under `CC(C)C(=O)N1CCC2(CC1)Oc1ccc(F)cc1C(=O)C21CC(c2ccccc2)=NO1` (stereo unspecified), 78.3% (active); under `Cc1noc(C)c1COc1ccc2ccc(=O)oc2c1`, 0.13% (inactive).
Under `Cc1ccc(C(=O)O)cc1N1C(=O)CCCC1=O` stands -0.14% (inactive); under `COC(=O)[C@]1(CC(C)C)N[C@H](c2ccc(SC3CCCCC3)cc2)[C@@H]2C(=O)N(C)C(=O)[C@@H]21`, -0.02% (inactive); under `O=C(c1ccc(F)cc1)N1CCC(n2nnc3ccccc32)CC1`, -0.14% (inactive).
For the compound `CCCc1nc(N2CCN(C)CC2)c2sc(=S)n(-c3ccccc3)c2n1`, the inhibition is 0.75% (active).
The figure for `COc1ccccc1CNC(=O)C1CCN(S(=O)(=O)c2ccc3c(c2)CC(C)N3C(=O)C2CC2)CC1` (stereo unspecified) is 0.09% (inactive).
The figure for `CCCc1ccc(OCC(O)CN2CCN(C(=O)OCC)CC2)cc1` (stereo unspecified) is 0.15% (inactive); for `COc1ccc(CCNS(=O)(=O)c2cn(C)nc2C)cc1` it is -0.02% (inactive); for `CCCCOc1ccc(C(=O)NCC(=O)OCC(=O)c2c(N)n(C)c(=O)n(C)c2=O)cc1` it is 0.65% (active).
Regarding `Cc1ccccc1OCC(=O)Nc1nc(C)c(C(=O)N(C)C)s1`, the inhibition was -0.09% (inactive).
Under `O=C(COC(=O)c1ccc(N2CCCC2=O)cc1)c1ccc(OC(F)F)cc1` stands 0.24% (inactive); under `CCOC(=O)c1c(NC(=S)NC(=O)c2ccco2)sc2c1CCCC2`, 1.02% (active).
The figure for `O=C(Cc1ccc(Br)cc1)NCCN1CCOCC1` is -0.17% (inactive).
